This is part of a sample that, as a whole, favours compounds with a hit. Of some 83,000 tested, about 20% had one in any assay.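 Growth was measured after 48 h exposure to one concentration of compound in 96-well plates. Values under 10 count as active.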 Active and inactive are the calls of the source.
How the values were obtained:
Experiment in all cases: NCI-60 one-dose screen, 48 h (100 = growth as untreated, 0 = no growth, -100 = all killed)
Conditions in all cases: 10 µM
[1] = system: T-47D breast
[2] = system: MDA-MB-435 melanoma
[3] = system: SW-620 colon
[4] = system: MCF7 breast
[5] = system: HCT-116 colon
[6] = system: HCC-2998 colon
[7] = system: KM12 colon
[8] = system: BT-549 breast

Measured: growth

O=C/C=C/c1ccc([N+](=O)[O-])cc1Cl
active: [5] 2.9%
inactive: [1] 86.4% | [2] 95.9% | [3] 90% | [4] 62.8% | [6] 111% | [7] 95.6%

COc1ccccc1NC1=C(N2CCCCC2)C(=O)c2ccccc2C1=O
inactive: [1] 77.4% | [2] 93.2% | [3] 93.4% | [5] 78.1% | [6] 91.7%

COc1ccc(/C(CS(=O)(=O)c2ccccc2)=N\O)cc1
inactive: [1] 93.4% | [2] 94.1% | [3] 111% | [4] 94.6% | [5] 125% | [6] 112% | [7] 123%

C[C@@H]1N=C(c2ccc(Br)cc2)Nc2nc3ccccn3c2C1=O
inactive: [1] 67.2% | [3] 38% | [5] 29.2% | [6] 69% | [7] 29.6%
active: [2] -13%

NCCNc1ccc2cc(-c3nc4ccccc4[nH]3)c(=O)oc2c1
inactive: [1] 82.2% | [2] 101% | [3] 103% | [4] 80.9% | [5] 93.9% | [6] 97.9% | [7] 99.8%

COc1ccc(CCc2nc3cc(-c4c(C)noc4C)ccc3n2CCN2CCOCC2)cc1
inactive: [1] 28.2% | [2] 26.1% | [3] 26.6% | [4] 34.5% | [5] 31.1% | [6] 47.3% | [7] 33.6%

Cc1cc(C#Cc2ccccc2)ccc1-n1c(/C=C/c2cc(O)ccc2O)nc2ccccc2c1=O
active: [1] -16.8% | [2] -56.3% | [3] 5.7% | [4] 2.03% | [5] -43.8% | [6] -49.6% | [7] -5.21%

CC(=O)Oc1ccc(C2=Cc3ccc(OC(C)=O)cc3OC2C)cc1 (stereo unspecified)
inactive: [1] 88.5% | [2] 25.2% | [3] 47% | [4] 49.1% | [5] 38.3% | [6] 78.2% | [7] 39%

CCOC(=O)c1ccc(N(C=O)CCC(=O)CCl)cc1
inactive: [6] 14.2%
active: [1] -4.12% | [2] -23.9% | [3] 7.93% | [4] -8.44% | [5] 1.64% | [7] 4.98%

COc1ccc(C2C=C(c3ccc(Cl)c(Cl)c3)N=C3SC(C)=CN32)cc1OC (stereo unspecified)
inactive: [1] 64% | [2] 69.4% | [4] 72.8% | [5] 48.8% | [6] 77.8% | [7] 57%

O=C(CSc1nnc(-c2ccc(Cl)cc2)o1)c1ccccc1
inactive: [1] 93% | [2] 109% | [3] 107% | [5] 92.2% | [6] 87.5% | [7] 96.3%

CCn1nc(-c2ccc(C(=O)OC)cc2)nc2c(=O)n(C)c(=O)nc1-2
inactive: [8] 98.2% | [2] 64.1% | [3] 97.7% | [4] 80% | [5] 51.5% | [6] 116% | [7] 80.4%

COc1cc(-c2nc3ccccc3[nH]2)ccc1OCc1nnc(-c2ccc(Br)cc2)o1
inactive: [8] 98.4% | [2] 81% | [3] 102% | [4] 53.6% | [5] 59.9% | [6] 102% | [7] 69.2%

COc1cc2c3c(cccc3c1)C(=O)N(CCN1CCCC1)C2=O
inactive: [8] 49.4% | [2] 14.4% | [6] 44.4% | [7] 21.3%
active: [3] 9.75% | [4] 3.07% | [5] 6.66%

O=C(O)c1ccccc1C(=O)c1cccc2c(F)cccc12
inactive: [8] 103% | [2] 112% | [3] 106% | [4] 93.5% | [5] 103% | [6] 105% | [7] 111%

COc1ccc(OC)c([N+](=O)[O-])c1C=O
inactive: [8] 117% | [2] 101% | [3] 65.1% | [4] 38.2% | [5] 50.7% | [6] 110% | [7] 95.8%

COc1cc(OC)cc(N2CCN(C(=O)Nc3nc4cc(F)ccc4nc3OC)CC2)c1
inactive: [8] 24.4% | [3] 22% | [4] 23.4% | [6] 21.4% | [7] 13.7%
active: [2] -31.9% | [5] 0.21%

Nc1ccc(C2=CC(c3ccc(Cl)cc3)N3C=CSC3=N2)cc1 (stereo unspecified)
active: [8] -50.7% | [2] -65.7% | [3] -60.5% | [4] -32.1% | [5] -89.3% | [6] -95.7% | [7] -41.4%

COCc1cc2c(cc1Br)OCO2
inactive: [8] 105% | [2] 108% | [3] 103% | [4] 96.4% | [5] 98.6% | [6] 95.9% | [7] 104%

O=C(Cn1ccc(=O)[nH]c1=O)c1ccc([N+](=O)[O-])o1
inactive: [8] 99.4% | [2] 97.1% | [3] 102% | [4] 38.2% | [5] 88.7% | [6] 111% | [7] 83.9%

COc1cc(C2C=C(c3ccc(Cl)c(Cl)c3)N=C3SC(C)=CN32)cc(OC)c1OC (stereo unspecified)
active: [5] -25.8%
inactive: [8] 58.7% | [2] 46.6% | [3] 50.6% | [4] 24.6% | [6] 90.7% | [7] 65.1%

O=C(CCc1ccccc1)N1CCN(C(=O)CCc2ccccc2)CC1
inactive: [8] 105% | [2] 106% | [3] 109% | [4] 95.7% | [5] 99.6% | [6] 109% | [7] 111%

COc1ccc(-c2nnc(SC/C(=N\O)c3ccccc3)o2)cc1
inactive: [8] 100% | [2] 106% | [3] 103% | [4] 104% | [5] 91.6% | [6] 94% | [7] 86.2%

O=C(N/N=C\c1cc(Cl)ccc1O)c1ccncc1
inactive: [2] 89.4% | [4] 14.6% | [5] 24.6% | [6] 45.2% | [7] 53.6%

Source: PubChem BioAssay (NCI)
